Unmarked numbers belong to inactive results.
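Note: TDF is a line of transformed human dermal fibroblasts of mesenchymal origin.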

This experiment relates to HCC1569. The experiment can be described thus: H1.0 immunofluorescence intensity relative to DMSO (% of DMSO); higher = stronger H1.0 induction, active = 140 or more. Particulars: concentration: 10 µM; 24 h. Put shortly: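 Cells were seeded at 800 per well in 384-well plates with RPMI containing 10% FBS; both HCC1569 and TDF lines were used. Compounds were added at 10 µM for 24 h at 37 °C, in triplicate, before fixation in 3.7% formaldehyde and staining with a rabbit anti-H1.0 antibody, an AlexaFluor 647 secondary and DAPI. H1.0 nuclear intensity or cell number is reported as percent of the plate control using the median of replicates, and HCC1569 values were smoothed for positional effects.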
`COCc1nc2c([nH]1)c(=O)n(C)c(=O)n2CC(C)C` [8-Methoxymethyl-3-isobutyl-1-methylxanthine]: the H1.0 immunofluorescence intensity is 93.2.

As to `O=c1c(O)c(-c2cc(O)c(O)c(O)c2)oc2cc(O)cc(O)c12` [Myricetin], the H1.0 immunofluorescence intensity is 91.7.

With `CCCS(=O)(=O)Nc1ccc(F)c(C(=O)c2c[nH]c3ncc(Cl)cc23)c1F`, the H1.0 immunofluorescence intensity is 111.

As to `CCCNC(=O)NS(=O)(=O)c1ccc(Cl)cc1` [Chlorpropamide], the H1.0 immunofluorescence intensity was 91.2.

In the case of `O=C(Nc1cccc(Cl)c1)Nc1ncc(CCNc2ncnc3ccsc23)s1`, the H1.0 immunofluorescence intensity was 178 (active).

Turning to `COc1c(O)cc2oc(-c3ccc(O)cc3)cc(=O)c2c1O` [5,7-dihydroxy-2-(4-hydroxyphenyl)-6-methoxy-4H-chromen-4-one], the H1.0 immunofluorescence intensity was 106.

As for `Cc1ccc(NC2=CC(=O)c3sc(C)nc3C2=O)cc1` [Cdk4 Inhibitor III], the H1.0 immunofluorescence intensity is 105.

With `CC(=O)C1(O)CCC2C3CCC4=CC(=O)CCC4(C)C3CCC21C` (stereo not drawn) [17alpha-hydroxyprogesterone], the H1.0 immunofluorescence intensity is 99.8.

As to `COc1cc2c(cc1O)CCC1C2CCC2(C)C(O)CCC12` (configuration not stated) [2-methoxyestradiol], the H1.0 immunofluorescence intensity is 156 (active).

For `CCCn1c(=O)c2[nH]c(-c3ccc(OCC(=O)NCCN)cc3)nc2n(CCC)c1=O` [Xanthine amine congener], the H1.0 immunofluorescence intensity is 110.

As to `CCOC(=O)C1=C(COCCN)NC(C)=C(C(=O)OC)C1c1ccccc1Cl` (configuration not stated) [Amlodipine], the H1.0 immunofluorescence intensity is 106.

Consider `N=C1Sc2ccccc2C2=NCCCN12`, for which the H1.0 immunofluorescence intensity is 112.

As for `CNC1CC2OC(C)(C1OC)n1c3ccccc3c3c4c(c5c6ccccc6n2c5c31)C(=O)NC4O` (configuration not stated), the H1.0 immunofluorescence intensity was 121.

Regarding `COc1cc(CCC(C)=O)ccc1O` [Vannilylacetone], the H1.0 immunofluorescence intensity was 93.5.

As to `O=c1[nH]c(=O)n([C@H]2C[C@H](O)[C@@H](CO)O2)cc1/C=C/Br` [(E)-5-(2-Bromovinyl)-2'-deoxyuridine], the H1.0 immunofluorescence intensity was 87.7.

In the case of `CC[N+](C)(C)Cc1ccccc1Br.Cc1ccc(S(=O)(=O)[O-])cc1` [Bretylium tosylate], the H1.0 immunofluorescence intensity was 103.

For `O=C(c1ccc2c(c1)OCCO2)N1CCCCC1`, the H1.0 immunofluorescence intensity is 107.

`COc1cc2oc(=O)ccc2cc1O` [Isoscopoletine]: the H1.0 immunofluorescence intensity is 89.1.

For `CC1CC2OC2C=CC=CC(=O)Cc2c(Cl)c(O)cc(O)c2C(=O)O1` (configuration not stated) [Radicicol], the H1.0 immunofluorescence intensity was 121.

In the case of `Nc1cccc(-c2cc3c(Oc4cccc(O)c4)ncnc3[nH]2)c1` [GSK3b Inhibitor XII, TWS119], the H1.0 immunofluorescence intensity was 214 (active).

As to `CNC1(C)C2CCC(C2)C1(C)C.Cl` (configuration not stated) [Mecamylamine hydrochloride], the H1.0 immunofluorescence intensity was 93.5.

Consider `CC1=C(C)C(=O)C(CCCCC#CCCCC#CCO)=C(C)C1=O` [Docebenone], for which the H1.0 immunofluorescence intensity was 110.

Regarding `O=C1c2ccccc2-c2n[nH]c3cccc1c23`, the H1.0 immunofluorescence intensity is 138.

Consider `CN(C)[C@@H]1CCc2[nH]c3ccc(NC(=O)c4ccc(F)cc4)cc3c2C1.Cl`, for which the H1.0 immunofluorescence intensity is 114.

Regarding `CN(C)CCC(c1ccc(Br)cc1)c1ccccn1.O=C(O)C=CC(=O)O` (single isomer, unassigned; (+)) [(+)-Brompheniramine maleate], the H1.0 immunofluorescence intensity is 102.

`CC1=NC(=NNc2ccc(C(=O)[O-])cc2)C(COP(=O)([O-])[O-])=C(C=O)C1=O.[Na+].[Na+].[Na+]`: the H1.0 immunofluorescence intensity is 103.

`CS(=O)(=O)CCNCc1ccc(-c2ccc3ncnc(Nc4ccc(OCc5cccc(F)c5)c(Cl)c4)c3c2)o1` [Lapatinib]: the H1.0 immunofluorescence intensity was 151 (active).

`CC1=CCC(C)(C)C=CC(=O)C(C)=CCC1` [Zerumbone]: the H1.0 immunofluorescence intensity was 121.

As to `O=C1CCc2cc(OCCCCc3nnnn3C3CCCCC3)ccc2N1` [Cilostazol], the H1.0 immunofluorescence intensity was 97.

As for `CN(C(=O)CCCOc1ccc2[nH]c(=O)ccc2c1)C1CCCCC1` [Cilostamide], the H1.0 immunofluorescence intensity is 98.1.

For the molecule `Cc1ccc(NC(=O)CCCCCC(=O)Nc2ccccc2N)cc1` [N~1~-(2-aminophenyl)-N~7~-(4-methylphenyl)heptanediamide], the H1.0 immunofluorescence intensity was 214 (active).

For the molecule `Cc1c(-c2cnccn2)ssc1=S` [Oltipraz], the H1.0 immunofluorescence intensity is 114.

(Values after the supplement of paper PMC7156485.)
